# According to the supplement of paper PMC12282887:
# ± gives the standard deviation of the averaged measurements.
# Tests used:
# Test in all cases: promoter activity interaction Z-score (Lux/OD deviation from empty-vector control); higher = stronger promoter induction by the compound
# [1] = tested on: E. coli BW25113 ompFp lux reporter
# Summary of the method: (§1)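 E. coli BW25113, as wild type or one of three single-gene deletion strains, carried low-copy luxCDABE promoter reporters and grew in 40 µl LB Lennox in 384-well plates at 37°C, with OD600 and luminescence read every 30 min for 12 h. Each compound was run at four 1:2 dilutions in biological duplicates, integration spanned 0–8 h for wild type and 1–9 h for deletion strains, and wells under 10% of the median growth value were dropped. The score is the Z-transformed residual of growth-normalised luminescence fitted against a control.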
# [2] = tested on: E. coli BW25113 robp lux reporter
# Summary of the method: as §1
# [3] = tested on: E. coli BW25113 soxSp lux reporter
# Summary of the method: as §1
# [4] = tested on: E. coli BW25113 tolCp lux reporter
# Summary of the method: as §1
# [5] = 0.046 µg/ml, genetic background: wild type
# [6] = 0.046 µg/ml, genetic background: ΔmarA
# [7] = 0.046 µg/ml, genetic background: Δrob
# [8] = 0.046 µg/ml, genetic background: ΔsoxS
# [9] = 0.091 µg/ml, genetic background: wild type
# [10] = 0.091 µg/ml, genetic background: ΔmarA
# [11] = 0.091 µg/ml, genetic background: Δrob
# [12] = 0.091 µg/ml, genetic background: ΔsoxS
# [13] = 0.011 µg/ml, genetic background: wild type
# [14] = 0.011 µg/ml, genetic background: ΔmarA
# [15] = 0.011 µg/ml, genetic background: Δrob
# [16] = 0.011 µg/ml, genetic background: ΔsoxS
# [17] = 0.023 µg/ml, genetic background: wild type
# [18] = 0.023 µg/ml, genetic background: ΔmarA
# [19] = 0.023 µg/ml, genetic background: Δrob
# [20] = 0.023 µg/ml, genetic background: ΔsoxS
smiles,measurement,setting,value
C[C@@H]1O[C@@H]1P(=O)(O)O [Fosfomycin],promoter activity interaction Z-score,[1]; [5],-0.707 ± 0.057
same,promoter activity interaction Z-score,[1]; [6],0.0141 ± 0.47
same,promoter activity interaction Z-score,[1]; [7],0.161 ± 0.65
same,promoter activity interaction Z-score,[1]; [8],0.414 ± 0.21
same,promoter activity interaction Z-score,[1]; [9],3.07 ± 0.41
same,promoter activity interaction Z-score,[1]; [10],3.8 ± 2.2
same,promoter activity interaction Z-score,[1]; [11],2.55 ± 1.5
same,promoter activity interaction Z-score,[1]; [12],2.08 ± 5
same,promoter activity interaction Z-score,[2]; [13],0.505 ± 0.043
same,promoter activity interaction Z-score,[2]; [14],0.245 ± 0.25
same,promoter activity interaction Z-score,[2]; [15],0.133 ± 0.36
same,promoter activity interaction Z-score,[2]; [16],0.554 ± 0.71
same,promoter activity interaction Z-score,[2]; [17],0.0622 ± 0.91
same,promoter activity interaction Z-score,[2]; [18],0.483 ± 0.81
same,promoter activity interaction Z-score,[2]; [19],0.389 ± 0.11
same,promoter activity interaction Z-score,[2]; [20],1.15 ± 1.3
same,promoter activity interaction Z-score,[2]; [5],-0.338 ± 0.75
same,promoter activity interaction Z-score,[2]; [6],-0.357 ± 0.2
same,promoter activity interaction Z-score,[2]; [7],0.416 ± 0.18
same,promoter activity interaction Z-score,[2]; [8],1.3 ± 1
same,promoter activity interaction Z-score,[2]; [9],-0.301 ± 0.048
same,promoter activity interaction Z-score,[2]; [10],0.127 ± 0.3
same,promoter activity interaction Z-score,[2]; [11],-0.752 ± 0.35
same,promoter activity interaction Z-score,[2]; [12],-0.158 ± 0.9
same,promoter activity interaction Z-score,[3]; [13],0.228 ± 0.36
same,promoter activity interaction Z-score,[3]; [14],0.2 ± 0.11
same,promoter activity interaction Z-score,[3]; [15],-0.0473 ± 0.12
same,promoter activity interaction Z-score,[3]; [16],0.164 ± 0.072
same,promoter activity interaction Z-score,[3]; [17],-0.175 ± 0.12
same,promoter activity interaction Z-score,[3]; [18],0.188 ± 0.14
same,promoter activity interaction Z-score,[3]; [19],-0.154 ± 0.05
same,promoter activity interaction Z-score,[3]; [20],0.0176 ± 0.14
same,promoter activity interaction Z-score,[3]; [5],-0.307 ± 0.09
same,promoter activity interaction Z-score,[3]; [6],0.119 ± 0.16
same,promoter activity interaction Z-score,[3]; [7],0.0235 ± 0.023
same,promoter activity interaction Z-score,[3]; [8],0.138 ± 0.19
same,promoter activity interaction Z-score,[3]; [9],-0.0128 ± 0.14
same,promoter activity interaction Z-score,[3]; [10],0.0924 ± 0.018
same,promoter activity interaction Z-score,[3]; [11],-0.135 ± 0.043
same,promoter activity interaction Z-score,[3]; [12],0.657 ± 0.49
same,promoter activity interaction Z-score,[4]; [13],-0.233 ± 0.12
same,promoter activity interaction Z-score,[4]; [14],-0.202 ± 0.12
same,promoter activity interaction Z-score,[4]; [15],-0.412 ± 0.27
same,promoter activity interaction Z-score,[4]; [16],-0.149 ± 0.38
same,promoter activity interaction Z-score,[4]; [17],-0.358 ± 0.5
same,promoter activity interaction Z-score,[4]; [18],0.891 ± 0.16
same,promoter activity interaction Z-score,[4]; [19],-0.173 ± 0.68
same,promoter activity interaction Z-score,[4]; [20],0.35 ± 0.7
same,promoter activity interaction Z-score,[4]; [5],-1.79 ± 0.32
same,promoter activity interaction Z-score,[4]; [6],-0.292 ± 0.4
same,promoter activity interaction Z-score,[4]; [7],-0.445 ± 0.36
same,promoter activity interaction Z-score,[4]; [8],0.22 ± 0.3
same,promoter activity interaction Z-score,[4]; [9],-0.204 ± 0.16
same,promoter activity interaction Z-score,[4]; [10],-0.347 ± 0.15
same,promoter activity interaction Z-score,[4]; [11],-0.366 ± 0.71
same,promoter activity interaction Z-score,[4]; [12],-0.266 ± 0.13
